Structures are written as SMILES. Calls of active or inactive are those of the source. The calls were made as follows: active = hit-call score of the fitted dose curve at least 0.9, where 1 is the maximum; inactive = score below 0.9.

Read-out in assay [1]: Tissue Factor, F3 (gene 2152)
Nature of the assay: BSK_CASM3C_TissueFactor: BioMAP Diversity Plus: CASM3C Assay for Tissue Factor Biomarker Activity (AID 2283052).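 Also: cell surface tissue factor protein level read by ELISA.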 As to conditions: primary human coronary artery smooth muscle cells; actives raise or lower the signal.

Read-out in assay [2]: Interferon-gamma inducible Protein 10 (IP10), CXCL10 (gene 3627)
Kind of assay: BSK_hDFCGF_IP10: BioMAP Diversity Plus: hDFCGF Assay for Interferon-gamma inducible Protein 10 (IP10) Biomarker Activity (AID 2283053). As to conditions: primary human foreskin fibroblasts; actives raise or lower the signal. The essentials: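 Human foreskin fibroblast primary cells (hDFCGF system) were dosed with chemical and assayed at 24 h; IP-10 measured by ELISA. Activity fitted bidirectionally relative to DMSO negative control as baseline.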

Read-out in assay [3]: Urokinase-type plasminogen activator receptor (uPAR), PLAUR (gene 5329)
Kind of assay: BSK_CASM3C_uPAR: BioMAP Diversity Plus: CASM3C Assay for Urokinase-type plasminogen activator receptor (uPAR) Biomarker Activity (AID 2283054).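 Also: cell-surface uPAR protein level quantified by ELISA.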 As to conditions: primary human coronary artery smooth muscle cells; actives raise or lower the signal.

Read-out in assay [4]: Vascular cell adhesion molecule 1 (VCAM1), VCAM1 (gene 7412)
Nature of the assay: BSK_CASM3C_VCAM1: BioMAP Diversity Plus: CASM3C Assay for Vascular cell adhesion molecule 1 (VCAM1) Biomarker Activity (AID 2283055).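 Also: VCAM-1 protein level quantified by ELISA on the cells.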 The following applies: primary human coronary artery smooth muscle cells; actives raise or lower the signal.

Read-out in assay [5]: Collagen III, COL3A1 (gene 1281)
Kind of assay: BSK_hDFCGF_CollagenIII: BioMAP Diversity Plus: hDFCGF Assay for Collagen III Biomarker Activity (AID 2283056). As to conditions: primary human foreskin fibroblasts; actives raise or lower the signal. The essentials: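 ELISA read-out of collagen III from human skin fibroblast cultures sampled 24 h post-dosing. Values were derived by bidirectional fitting relative to the DMSO vehicle control.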

Read-out in assay [6]: Epidermal growth factor receptor (EGFR), EGFR (gene 1956)
Nature of the assay: BSK_hDFCGF_EGFR: BioMAP Diversity Plus: hDFCGF Assay for Epidermal growth factor receptor (EGFR) Biomarker Activity (AID 2283057). As to conditions: primary human foreskin fibroblasts; actives raise or lower the signal. The essentials:
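Primary human foreskin fibroblasts were exposed to compound for 24 h, after which cell-surface EGFR was quantified by ELISA. Activity was fitted bidirectionally against the DMSO negative control as baseline.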

Read-out in assay [7]: Interleukin-8 (IL8), CXCL8 (gene 3576)
Nature of the assay: BSK_hDFCGF_IL8: BioMAP Diversity Plus: hDFCGF Assay for Interleukin-8 (IL8) Biomarker Activity (AID 2283058). As to conditions: primary human foreskin fibroblasts; actives raise or lower the signal. The essentials:
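Cells used are human skin primary fibroblasts. Chemical is added, cultures run 24 h, then IL-8 is quantified by ELISA, and gain or loss versus DMSO control is fitted in both directions.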

A short description of assay [8]: BSK_hDFCGF_Proliferation: Cell Proliferation Assessment in the BioMAP Diversity Plus: hDFCGF Assay (AID 2283059).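 Also: curves fitted for both rise and fall of signal versus DMSO baseline.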 As to conditions: primary human foreskin fibroblasts. The essentials: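 This proliferation readout used SRB total-protein staining of human foreskin fibroblasts […], normalized to DMSO with bidirectional curve fitting.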
Read-out in assay [9]: Macrophage colony-stimulating factor (MCSF), CSF1 (gene 1435)
Kind of assay: BSK_hDFCGF_MCSF: BioMAP Diversity Plus: hDFCGF Assay for Macrophage colony-stimulating factor (MCSF) Biomarker Activity (AID 2283060). The following applies: primary human foreskin fibroblasts; actives raise or lower the signal. The essentials: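 Primary human foreskin fibroblasts dosed with chemical; 24 h later, M-CSF quantified by ELISA; curves fitted in both directions vs DMSO negative control.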

Assay [10] can be described thus: BSK_hDFCGF_SRB: Viability Assessment in the BioMAP Diversity Plus: hDFCGF Assay (AID 2283061).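 Also: cells exposed to compound for 24 h before the read.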 The following applies: primary human foreskin fibroblasts. The essentials: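 Readout is SRB absorbance at 560 nm, reflecting total protein in parallel cultures of human foreskin fibroblasts harvested 24 h after chemical dosing. Activity was fitted bidirectionally relative to DMSO.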

As to `CCCCC(CC)COC(=O)c1ccc(C(=O)OCC(CC)CCCC)cc1` (stereo not given), the outcome in [1], in [2], in assay [3], in [4], in assay [5] and in [6] was inactive. For the same molecule, the outcome in assay [7], in assay [8], in assay [9] and in [10] was inactive.

Take `CC(C)(O)c1coc(S(=O)(=O)NC(=O)Nc2c3c(cc4c2CCC4)CCC3)c1`: the result in assay [1], in [2], in [3], in assay [4], in assay [5] and in [6] was inactive. Further, the result in assay [7], in assay [8], in assay [9] and in [10] was inactive.

A word on the AC50: it is the midpoint of the concentration-response curve, whichever way the signal moves. Consider `CCCCC(CC)COC(=O)CCCCCCCCC(=O)OCC(CC)CCCC` (stereo not given), for which the outcome in assay [1], in [3], in assay [4], in assay [5], in assay [6] and in assay [7] was inactive. Also, the result in assay [8], in assay [9] and in [10] was inactive. Further, the AC50 in assay [2] is 6.18 µM (active).

As to `CCCCCCCCO`, the outcome in [1], in [2], in assay [3], in [4], in assay [5] and in assay [6] was inactive. Further, the result in assay [7], in assay [8], in assay [9] and in assay [10] was inactive.

As for `Cc1ccc(C)c(O)c1`, the outcome in assay [1], in assay [2], in assay [3], in assay [4], in [5] and in assay [6] was inactive. For the same molecule, the outcome in [7], in assay [8], in assay [9] and in assay [10] was inactive.

Regarding `CC(C)CC(C)(O)C#CC(C)(O)CC(C)C` (stereo not given), the outcome in assay [1], in [2], in assay [3], in assay [4], in [5] and in [6] was inactive. Also, the outcome in [7], in assay [8], in [9] and in [10] was inactive.

As for `CCNc1ccccc1`, the result in assay [1], in assay [2], in assay [3], in assay [4], in assay [5] and in assay [6] was inactive. Besides, the outcome in assay [7], in [8], in assay [9] and in assay [10] was inactive.

`CC(=O)c1ccc2c(c1)[C@H](NC(=O)c1ccc(F)cc1)[C@@H](O)C(C)(C)O2`: the outcome in [1], in [2], in assay [3], in assay [4], in [5] and in assay [6] was inactive. Besides, the result in [7], in [8], in [9] and in assay [10] was inactive.

Regarding `O=C(O)CC(O)C(=O)O` (stereo not given), the result in assay [1], in assay [2], in assay [3], in assay [4], in [5] and in assay [6] was inactive. Moreover, the result in assay [7], in assay [8], in assay [9] and in assay [10] was inactive.

With `O=C(CCCCCCCCc1cccnc1)N1CCC(C=C(c2ccccc2)c2ccccc2)CC1`, the result in assay [1] and in assay [6] was inactive. The AC50 in assay [2] is 9 µM (active); in [3] it was 39.2 µM (active); in [4], 37.9 µM (active); in assay [5] it was 4.91 µM (active); in assay [7] it was 10.7 µM (active); in [8], 5.65 µM (active). In addition, the AC50 is 7.88 µM (active) in assay [9] and 7.83 µM (active) in assay [10].

Turning to `Oc1ccc2c(c1)-c1ccccc1C2`, the outcome in assay [1], in [2], in assay [3], in [4], in assay [5] and in [6] was inactive. For the same molecule, the outcome in [7], in assay [9] and in assay [10] was inactive. For the same molecule, the AC50 in assay [8] was 29.8 µM (active).

Regarding `Nc1nc2ncc(CNc3ccc(C(=O)N[C@@H](CCC(=O)O)C(=O)O)cc3)nc2c(=O)[nH]1`, the outcome in assay [1], in assay [2], in [3], in [4], in [5] and in assay [6] was inactive. The outcome in [7], in assay [8], in assay [9] and in assay [10] was inactive.

For the molecule `CC(C)=CCCC(C)CCO` (stereo not given), the result in [1], in assay [2], in [3], in assay [4], in assay [5] and in assay [6] was inactive. Moreover, the outcome in assay [7], in assay [9] and in assay [10] was inactive. For the same molecule, in [8], the AC50 is 26.4 µM (active).

Consider `CCCC(=O)OCC`, for which the outcome in assay [1], in assay [2], in [3], in assay [4], in [5] and in assay [6] was inactive. The outcome in assay [7], in [8], in assay [9] and in [10] was inactive.

In the case of `Cc1ccc(N)cc1O`, the outcome in assay [1], in assay [2], in assay [3], in assay [4], in assay [5] and in assay [6] was inactive. Moreover, the outcome in assay [7], in assay [9] and in assay [10] was inactive. Also, the AC50 in assay [8] was 23.9 µM (active).

Turning to `CCOCCOCCOCCO`, the outcome in [1], in assay [2], in assay [3], in assay [4], in [5] and in assay [6] was inactive. In addition, the outcome in assay [7], in assay [8], in assay [9] and in assay [10] was inactive.

`COC(=O)CC(=O)OC`: the outcome in assay [1], in assay [2], in assay [3], in assay [4], in assay [5] and in assay [6] was inactive. Further, the outcome in assay [7], in [8], in [9] and in assay [10] was inactive.

For `CC/C(=C\C(=N/O)C(N)=O)C(C)[N+](=O)[O-]` (stereo not given), the outcome in assay [1], in assay [2], in assay [3], in [4], in assay [5] and in assay [6] was inactive. Moreover, the outcome in [7], in assay [8], in [9] and in [10] was inactive.

As to `COc1ccc2sc(C(=O)Nc3nnn[nH]3)c(OC(C)C)c2c1`, the AC50 in assay [1] is 7.08 µM (active); in assay [2], 13.6 µM (active); in assay [3], 13 µM (active); in [5] it was 5.42 µM (active); in [6] it was 8.61 µM (active); in [7], 20.5 µM (active). In addition, the figures for the AC50 in assay [8], in assay [9] and in assay [10] were 12.1 µM (active), 11.4 µM (active) and 10.3 µM (active), respectively. In addition, the result in assay [4] was inactive.

As for `CC(C)c1cccc(C(C)C)c1N1C(=O)c2ccc(O)cc2C1=O`, the result in assay [1], in assay [5], in assay [6] and in assay [7] was inactive. For the same molecule, the AC50 in assay [2] is 27.9 µM (active); in assay [3], 20 µM (active); in assay [4], 16.9 µM (active); in [8], 9.91 µM (active); in assay [9] it was 14.7 µM (active); in assay [10], 14.9 µM (active).

As to `COC(=O)c1c(Cl)c(Cl)c(C(=O)OC)c(Cl)c1Cl`, the result in [1], in [2], in assay [3], in assay [4], in [5] and in assay [6] was inactive. Further, the result in assay [7], in assay [8], in assay [9] and in [10] was inactive.

Source of the values: PubChem BioAssay (EPA / NIEHS).
